GLS inhibitor – qHTS for Inhibitors of Glutaminase (GLS) | Glutaminase kidney isoform, mitochondrial (Homo sapiens), O94925 | GLS enzymatic activity, qHTS titration | Potency, µM (highest dose often 45.5 µM), usual class: inhibitors | hit rate 0.21% among 410,000 | AID 624170, 2012
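Assay buffer: 45 mM KH2PO4 pH 8.2, 0.02% Tween-20. hKGA acts on L-glutamine (1 mM solution added); product glutamate is reported by an oxidase/peroxidase Amplex Red coupling, with fluorescence taken at baseline and 30 min.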
KAT2A inh – qHTS Assay for Inhibitors of GCN5L2; Histone acetyltransferase KAT2A (Homo sapiens), Q92830; GCN5L2 HAT assay, ThioGlo1 CoA-SH fluorescence; Potency, µM (series often up to 58.9 µM), hits mostly inhibitors; hit rate 0.21% among 390,000; AID 504327, 2011
Target sequence (Q92830 whole entry, looked up): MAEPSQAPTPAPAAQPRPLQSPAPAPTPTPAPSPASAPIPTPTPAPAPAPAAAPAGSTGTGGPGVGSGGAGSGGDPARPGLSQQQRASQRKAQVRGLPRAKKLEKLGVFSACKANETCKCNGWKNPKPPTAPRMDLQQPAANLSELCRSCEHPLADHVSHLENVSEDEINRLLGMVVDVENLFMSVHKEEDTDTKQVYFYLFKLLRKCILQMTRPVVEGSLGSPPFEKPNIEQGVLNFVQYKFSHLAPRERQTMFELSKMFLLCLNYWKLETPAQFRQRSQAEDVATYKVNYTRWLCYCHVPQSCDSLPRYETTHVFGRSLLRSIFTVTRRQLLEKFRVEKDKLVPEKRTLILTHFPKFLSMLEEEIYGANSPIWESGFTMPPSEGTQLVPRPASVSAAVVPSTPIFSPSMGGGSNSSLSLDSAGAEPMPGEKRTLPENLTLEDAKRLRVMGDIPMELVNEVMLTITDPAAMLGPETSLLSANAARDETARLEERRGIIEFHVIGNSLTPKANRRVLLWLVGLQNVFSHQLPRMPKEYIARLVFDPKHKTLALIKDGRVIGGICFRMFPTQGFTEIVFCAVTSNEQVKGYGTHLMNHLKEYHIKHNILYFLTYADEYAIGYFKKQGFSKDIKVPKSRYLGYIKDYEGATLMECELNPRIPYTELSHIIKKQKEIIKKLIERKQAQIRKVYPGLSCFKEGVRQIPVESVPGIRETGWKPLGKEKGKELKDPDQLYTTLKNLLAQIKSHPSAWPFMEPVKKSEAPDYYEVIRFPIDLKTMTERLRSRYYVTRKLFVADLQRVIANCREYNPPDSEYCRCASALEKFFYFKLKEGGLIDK
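Enzyme at 20nM final was mixed with library compounds for 15 min at room temperature. Peptide H3(1-25) at 75uM, acetyl-CoA at 70uM and ThioGlo1 at 50uM were then added. Plates were read immediately and after 20 min (Ex340nm/Em540nm).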
Sfp inh – qHTS Assay for Inhibitors of Bacillus subtilis Sfp phosphopantetheinyl transferase (PPTase) | hit rate 3.5% among 310,000 | Biochemical Sfp PPTase activity, qHTS | Potency, µM, usual class: inhibitors | 4'-phosphopantetheinyl transferase ffp (Bacillus subtilis), Q9F4F7 | AID 1490, 2009;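 also: the enzyme is Sfp with the accession as filed and its product quenches rhodamine fluorescence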
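Fluorescence-quenching assay with 15 nM Sfp, 5 uM rhodamine-CoA and 12.5 uM BHQ-2-labelled ybbR peptide in pH 7.6 Hepes/MgCl2 buffer. Enzyme was pre-incubated with compound for 15 min at room temperature. Rate was taken from the 30-min fluorescence change (525/598 nm).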
TrxR1 inh – qHTS Assay for Inhibitors of Mammalian Selenoprotein Thioredoxin Reductase 1 (TrxR1): qHTS | Thioredoxin reductase 1, cytoplasmic (Rattus norvegicus), O89049 | recombinant rTrxR1, NADPH fluorescence consumption, selenite substrate | Potency, µM (series often up to 114 µM), actives largely listed as inhibitors | hit rate 1% among 390,000 | AID 588453, 2011; also: nearly all actives have a fitted effect of over 65% in size
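Rat TrxR1 (90 nM in the dispensed reagent) was pre-reduced with 400 uM NADPH for 5 min at room temperature, then incubated with compound for 15 min. After 400 uM selenite was added, NADPH fluorescence (Ex 340/Em 450 nm) was followed for 8 min.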
TrxR1 substrate – qHTS Assay for Substrates of Mammalian Selenoprotein Thioredoxin Reductase 1 (TrxR1): qHTS; Thioredoxin reductase 1, cytoplasmic (Rattus norvegicus), O89049; purified TrxR1 substrate turnover, NADPH consumption readout; Potency, µM (titrated, usually from 114 µM); hit rate 0.01% among 390,000; AID 588456, 2011; also: nearly all actives have a fitted effect of over 50% in size
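Rat TrxR1, dispensed at 90 nM, was prereduced with 400 uM NADPH (final) for 5 min at ~22 deg C, then incubated with compound 15 min before 400 uM selenite. A first-read NADPH fluorescence drop versus no-compound background flagged substrates.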
VDR inh – Inhibitors of the vitamin D receptor (VDR): qHTS. Vitamin D3 receptor (Homo sapiens), P11473. VDR-SRC2-3 peptide fluorescence polarization, 2 h. AID 504847, 2011. hit rate 0.93% among 400,000. Potency, µM, actives largely listed as inhibitors
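Measured by FP: displacement of SRC2-3 coactivator peptide from VDR by library compounds, following a two-hour ambient incubation.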
Large screens that a line does not name were inactive; ! = not confirmed by another sample. Compounds with a hit are over-represented: about 3.8% of the library has one in this group of screens. Calls follow the shape of the dose curve; as a rule, active = well fitted curve in the direction sought with a large enough effect; inconclusive = small, poorly fitted or top-dose-only effect, or another doubt; inactive = no such curve, though single readings can be large; an effect the other way counts as inactive or inconclusive.

CCOc1ccc(NC(=O)CSc2n[nH]c(N)n2)c([N+](=O)[O-])c1	none
N#Cc1ccccc1S(=O)(=O)N1CCN(C(=O)Cc2n[nH]c(=O)c3ccccc23)CC1	none (no result: Sfp inh)
O=C(O)C1CC(O)CN1S(=O)(=O)c1cccs1 (stereo not drawn)	none
CCCCCn1c(=O)[nH]c2cc(C(=O)N3CCN(c4ccc(F)cc4)CC3)ccc2c1=O	none (no result: KAT2A inh, Sfp inh)
COc1ccc(C)cc1Nc1nc(N)c2cc(OC)c(OC)cc2n1	none
O=c1[nH]c2c(s1)C(c1ccco1)C1C3CCC(C3)C1S2 (stereo not drawn)	Sfp inh 45µM, TrxR1 inh 45µM
Cc1sc2nc(-c3ccccc3)oc(=O)c2c1C	none
CSc1ncc(CN2CCN(C3CCN(C(C)C)CC3)C(CCO)C2)cn1 (stereo not drawn)	none
Cc1ccc(-n2c(SCC(=O)NCc3ccco3)nc3sc(C)c(C)c3c2=O)cc1	none
Cc1ccc(-c2nn(CCC#N)cc2C=C(C#N)C#N)cc1	TrxR1 inh 7.9µM
Brc1ccc(C=C2C=c3ccccc3=C2)cc1	TrxR1 inh 35.5µM (no result: GLS inhibitor, KAT2A inh, Sfp inh, VDR inh)
CO[C@H]1/C=C/O[C@@]2(C)Oc3c(C)c(O)c4c(O)c(c(/C=N\N5CCN(C6CCCC6)CC5)c(O)c4c3C2=O)NC(=O)/C(C)=C\C=C\[C@H](C)[C@H](O)[C@@H](C)[C@@H](O)[C@@H](C)[C@H](OC(C)=O)[C@@H]1C	VDR inh 11.2µM (no result: TrxR1 inh, TrxR1 substrate)
Cc1ccc(S(=O)(=O)n2ccc3c(OCCOCCNCc4ccc(F)cc4)cccc32)cc1	Sfp inh 71µM
Cc1ccc(NC(=O)c2c(N3CCCC3=O)c3cc(C)ccc3n2C)c(C)c1	none (no result: Sfp inh)
CSc1nnc(N2C(=O)C(O)=C(C(=O)c3ccc(C)o3)C2c2ccc(C)cc2)s1 (stereo not drawn)	Sfp inh 15.8µM
CCCC1(C)C(C#N)(C#N)C1(C#N)C#N	TrxR1 inh inconclusive, VDR inh 10µM (no result: GLS inhibitor, Sfp inh)
COC(=O)c1c(C)[nH]c(O)c1C=Nc1ccc(C#N)cc1	Sfp inh 45µM, TrxR1 inh inconclusive
Cc1ccc(S(=O)(=O)NC2=C(N3CCN(Cc4ccccc4)CC3)C(=O)c3ccccc3C2=O)cc1	none
Cn1cc(CN2CCC[C@H]2CO)c(-c2cccc(Cl)c2)n1	none
CCOC(=O)C1=C(C)N(c2ccccc2)C(=O)/C1=C\c1cccs1	none
Nc1ccc(O)c([N+](=O)[O-])c1	GLS inhibitor 39.8µM! (no result: Sfp inh)
CNc1cc(C)c(C#N)c2nc3ccccc3n12	none
O=C(N/N=C/c1cccs1)c1ccc2ncccc2c1	none
Fc1ccc(-[n+]2nc(Nc3ccccc3)sc2-c2cccc(Cl)c2Cl)cc1	none
O=C(CCS(=O)(=O)c1ccccc1)N(CCCN1CCOCC1)c1nc2c(F)cccc2s1	TrxR1 inh 3.16µM, VDR inh inconclusive (no result: Sfp inh)
CC1CCCC(C)N1C(=O)COC(=O)c1ccco1 (stereo not drawn)	none (no result: Sfp inh)
CSc1nnc(N2C(=O)C(O)=C(C(=O)c3ccco3)C2c2ccccc2F)s1 (stereo not drawn)	TrxR1 inh 7.94µM
Cc1ccc(CNC(=O)Cn2ccc3ccccc3c2=O)o1	Sfp inh inconclusive, TrxR1 inh 40µM
CN(C)S(=O)(=O)c1cc(NC(=O)c2cc(=O)c3ccccc3o2)ccc1Cl	Sfp inh 32µM
CCN(C(=O)CN1CCN(c2ccc(O)cc2)CC1)c1c(N)n(Cc2ccccc2)c(=O)[nH]c1=O	Sfp inh 14µM
CC(=O)N(C(C)=O)c1ncnc2c1c(-c1ccc(Cl)cc1)nn2C(C)(C)C	VDR inh 50.1µM
CC(C(=O)N1CCc2ccccc21)n1cccc1 (stereo not drawn)	none
CCC(C)n1c(SCC(=O)Nc2ccccc2C(=O)OC)nc2ccsc2c1=O (stereo not drawn)	none (no result: Sfp inh)
CCOc1ccccc1NC(=O)CSc1ccc(-c2sc(C)nc2C)nn1	KAT2A inh inconclusive
